Source: PubChem BioAssay (several laboratories)
Sampled rows, rich in hits. Any-hit rate of the full collection: about 2.2%.
TMEM16A act = mouse TMEM16A channel activation, primary screen. Q8BHY3. HEK293 TMEM16A/YFP-H148Q/I152L, iodide quench fluorescence; stronger effect = lower value. B-score at 10 µM. 340,000 compounds, 0.3% hits. AID 623877;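 active = fluorescence-ratio B-score plate-corrected deviation score at least 3 library SD below zero, with starting fluorescence score within 5 deviations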;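 also: channel opened by trigger with iodide after compound preincubation; score built on the fluorescence ratio of max minus min over baseline; more negative score means more quench and so TMEM16A activation or potentiation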
NTR1 agonist = activates human neurotensin receptor 1. 330,000 compounds, 0.17% hits. activation, % at 20 µM. P30989. NTR1-U2OS beta-arrestin-GFP spot imaging, agonist mode;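 active = activation at or above 40% of the spot to cytoplasm intensity ratio, with at least 20 cells analyzed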;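 also: 0% = DMSO without peptide and 100% = 100 nM NTR1 peptide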
CHO-K1 Ca ag = M1 agonist counterscreen hit in parental CHO-K1 cells; Fluo-8 calcium fluorescence; scaled to maximal ATP response, vehicle zero; 360,000 compounds, 0.48% hits; activation, % at 3 µM; AID 602248; in the data active = activation above about 15%;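 also: untransfected CHO-K1 host cells lacking M1 receptor as counterscreen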
CHO-K1 Ca antag = counter-screen for M1 antagonists: effect in parental CHO-K1 cells; ATP-induced calcium, Fluo-8 fluorescence; inhibition, % at 3 µM; 360,000 compounds, 0.6% hits;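 active = inhibition above a per-plate cutoff, the plate's mean sample inhibition plus 3 SD, cut at about 24% in these data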;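 also: 0% = DMSO plus EC80 ATP and 100% = DMSO alone without ATP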
CHO-K1 Ca PAM = M1 PAM counterscreen hit in parental CHO-K1 cells. ATP EC20, Fluo-8 calcium fluorescence; 0% at ATP EC20, 100% at ATP max. activation, % at 3 µM. 360,000 compounds, 0.02% hits;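 active = activation above the run cutoff, the mean activation of all test compounds plus 3 SD, cut at about 40% in these data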;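 also: peak over basal fluorescence ratio in a 140 s read after ATP addition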
ANO1 block = blocks the mouse calcium-activated chloride channel TMEM16A; HEK293 TMEM16A/YFP iodide influx fluorescence, ionomycin; AID 588511; normalized B-score (activity score, 25-100; higher = stronger inhibition) at 10 µM; 310,000 compounds, 1.2% hits;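 active = ratio plate-corrected score three or more library SD toward inhibition, starting fluorescence score within five deviations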;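 also: score derived from kinetic fluorescence span divided by baseline fluorescence per well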
The depositor's hits bear a star; i = inactive; nt = not tested or not shown; ! = not confirmed by another sample.

SMILES	TMEM16A act	NTR1 agonist	CHO-K1 Ca ag	CHO-K1 Ca antag	CHO-K1 Ca PAM	ANO1 block
CCOC(=O)C1=NN(C(=O)c2ccc(C)cc2)C(O)(c2ccc(Cl)cc2)C1 (stereo unspecified)	i	1	13	-5	-2	100*
CS(=O)(=O)Nc1ccc(C(=O)Nc2ccc3c(c2)OCO3)cc1	-10*	3	0	3	5	i
COc1ccc(CCn2c(C)cc(C(=O)CSc3nnnn3-c3ccccc3)c2C)cc1	i	0	-1	24*	-8	i
CC(=O)Nc1ccc(S(=O)(=O)Nc2ccc(Cc3ccncc3)cc2)cc1	i	0	2	7	6	i
CC(C)C[C@@H]1CN(CCCC[C@H]2CNC(=O)C(=O)N2CCC2CCCCC2)C(=O)C(=O)N1CCc1ccc(O)cc1	nt	nt	0	-14	14	nt
CS/C(=N\N(C)C(N)=O)c1ccccc1	i	1	15*	4	16	i
CCc1ccc2oc(=O)cc(CN(C)Cc3ccccc3)c2c1	i	3	0	-5	11	100*
O=S1(=O)CC(N2CCC(Cc3ccccc3)CC2)CN1C1CCCC1 (stereo unspecified)	nt	nt	4	-3	10	nt
O=C(CSc1nc2ncc(Cl)cc2[nH]1)Nc1ccccc1-c1ccccc1	i	3	1	2	11	100*
S=c1[nH]nc(CN2CCCC2)n1Cc1ccccc1	i	3	-1	34*	-13	i
C=CC1=CCN(S(=O)(=O)C(C)(C)C)[C@H]1CCO	nt	nt	0	7	-7	nt
COc1ccc(O)c(C(=O)c2cc(C#N)c(=O)n(-c3ccc(Cl)cc3)c2)c1	-4.6*	5	8	-10	14	i
CCOC(=O)CSc1cc(CS(C)(=O)=O)nc(-c2ccccn2)n1	-6.6*	-1	0	0	-7	i
CCCCc1ccc(C2C(C#N)=C(N)SC(N)=C2C#N)s1	nt	1	nt	nt	nt	100*
CC(N)=Nc1ccc([N+](=O)[O-])cc1	i	-1	0	-2	19	i
Nc1cc2c(cc1Br)-c1ccccc1C2=NO	i	nt	0	20	-25	nt
CCCCn1cc(C(=O)c2cc(Br)ccc2O)cc(C#N)c1=O	i	0	8	24*	2	i
O=C(Nc1nc2c(F)cc(F)cc2s1)C1CC1	i	0	2	31*	-5	i
CN1CCN(C2CN(Cc3cn(Cc4ccccc4)nn3)S(=O)(=O)C2)CC1 (stereo unspecified)	nt	nt	1	-10	2	nt
CCOC(=O)C1=C[C@@H](c2ccccc2)N(S(=O)(=O)c2ccc(C)cc2)[C@H]1c1ccc(OC)cc1	nt	nt	0	8	14	nt
O=C(Nc1ccc([N+](=O)[O-])cc1)Nc1ccc(OC(F)F)c(Cl)c1	i	nt	32*	25*	8	i
Nc1c(C(=O)C2CC2)sc2nc(-c3ccccc3)cc(C(F)(F)F)c12	i	7	109*	75*	-1	i
CCC(C)(C)C1CCC2(CC1)NC(CO)(CO)CO2 (stereo unspecified)	-4.9*	-1	0	-2	8	i
CC(=O)Nc1ccccc1OCC(=O)c1cc(C)n(Cc2cccs2)c1C	i	0	9	23	2	100*
COc1ccc(NC(=O)N/C=C/c2ccccc2)cc1	i	0	16*	8	18	i
SMILES	TMEM16A act	NTR1 agonist	CHO-K1 Ca ag	CHO-K1 Ca antag	CHO-K1 Ca PAM	ANO1 block
CCCCn1nnnc1C1(C)CCC(=O)N1C1CC1 (stereo unspecified)	nt	nt	0	-3	13	nt
Cc1cc(C)nc(N2CCC(CNC(=O)CCc3ccccc3)CC2)n1	-7.7*	-4	0	-5	1	i
Clc1ccc(CNc2nc(N3CCOCC3)nc(N3CCOCC3)n2)cc1	-7.6*	2	-1	-6	10	i
COc1ccc(CC(=O)Nc2cccc(-c3nnc(-c4ccc(C)cc4)o3)c2)cc1OC	i	14	3	6	9	25*
CCn1nc(NS(=O)(=O)c2ccccc2[N+](=O)[O-])c2cc3cccc(C)c3nc21	i	0	1	-8	11	i
O=C(Nc1nnc(CCN2CCCCC2)s1)c1ccccc1Cl	i	-2	20*	-5	11	i
